Bioassay records deposited in PubChem BioAssay by Broad Institute.
RAD52 inh: RAD52 DNA annealing inhibitors, primary screen, biochemical, FRET, single point, set 2; recombinant RAD52 DNA annealing, FRET fluorescence; DNA repair protein RAD52 homolog (Homo sapiens), P43351; hit rate 0.46% among 360,000; AID 651710, 2012; inhibition, % at 18.7 µM;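 active = every replicate showing at least 50% inhibition; inconclusive = mean inhibition at least 50% but not in every replicate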
Target sequence (P43351 whole entry, looked up): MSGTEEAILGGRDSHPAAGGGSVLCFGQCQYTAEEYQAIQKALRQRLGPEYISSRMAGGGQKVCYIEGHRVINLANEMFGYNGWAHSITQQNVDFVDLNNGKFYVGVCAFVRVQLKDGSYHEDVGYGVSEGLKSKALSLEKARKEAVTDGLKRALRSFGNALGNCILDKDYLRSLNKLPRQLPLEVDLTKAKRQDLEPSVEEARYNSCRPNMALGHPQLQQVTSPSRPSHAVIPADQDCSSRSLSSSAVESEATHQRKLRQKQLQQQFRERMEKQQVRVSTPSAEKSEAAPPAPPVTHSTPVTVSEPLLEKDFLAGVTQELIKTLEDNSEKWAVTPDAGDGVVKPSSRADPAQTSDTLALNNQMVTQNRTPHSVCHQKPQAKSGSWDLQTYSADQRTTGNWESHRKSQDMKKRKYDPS
Ecoli rRNA inh: reduced GFP signal of wild-type E. coli, primary screen, bacterial rRNA inhibitor project, GFP/RFP fluorescence, OD600, single point. E. coli WT GFP vs humanized-ribosome RFP mutants, 24 h; hits give low values; DMSO median 0, no signal -100. GFP signal change (wild-type ribosome), % (test concentration not listed). hit rate 1.6% among 350,000. AID 720706, 2013;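 active = significant combined selectivity score with lowered wild-type GFP, culture density cut under 30%, mutant RFP and density less affected; inactive = any of these conditions unmet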
Casp6 inh: human caspase-6 inhibitors, primary screen, biochemical, VEID-R110 fluorescence, single point, set 2; P55212; purified caspase-6, Z-VEID-R110 cleavage fluorescence; inhibition, % at 12.5 µM; hit rate 0.53% among 350,000; AID 686996, 2013;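 active = mean inhibition across replicates at least about 35%, with every replicate also reaching that limit, limit read from the data; inconclusive = only one of the two criteria met; inactive = neither criterion met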;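 also: 0% = median of neutral control wells and 100% = no fluorescence left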
Target sequence (P55212 24-179 limits assumed): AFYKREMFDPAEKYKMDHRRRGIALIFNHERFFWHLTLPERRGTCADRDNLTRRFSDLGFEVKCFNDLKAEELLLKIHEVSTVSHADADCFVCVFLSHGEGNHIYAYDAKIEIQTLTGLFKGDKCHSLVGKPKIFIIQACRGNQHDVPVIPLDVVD
Target sequence (P55212 194-293 limits assumed): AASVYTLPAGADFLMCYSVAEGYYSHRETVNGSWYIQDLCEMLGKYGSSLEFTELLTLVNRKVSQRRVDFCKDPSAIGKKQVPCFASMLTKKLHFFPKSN
MLL AF4-AF9 inh: inhibitors of AF4 peptide binding to AF9, primary screen, biochemical, AlphaScreen, biotin-AF4 peptide, FLAG-AF9, single point | inhibition, % at 10 µM | hit rate 0.47% among 350,000;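 active = every replicate reaching a set inhibition limit, whatever the replicate mean, cut at about 25% in these data; inconclusive = mean inhibition reaches that limit but some replicates miss it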;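 also: 0% = plate neutral control median and 100% = total signal loss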
NSD2 HMT inh: NSD2 histone methyltransferase inhibitors, primary screen, biochemical, AlphaScreen, single concentration, set 2 | Histone-lysine N-methyltransferase NSD2 (Homo sapiens), O96028 | NSD2 peptide methylation, 120 min | inhibition, % at 12.5 µM | hit rate 0.54% among 310,000; in the data active = inhibition above about 50%
HepG2 tox: cytotoxicity in HepG2 cells, dose response, cytotoxicity control, cell-based, CellTiter-Glo luminescence, cherry-pick, set 4. 30 tested, under 10 active. shares compounds with Ecoli rRNA inh. activity change, negative = cytotoxicity, unspecified at 26 µM. HepG2 viability, ATP luminescence, 72 h;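 active = compounds whose fitted half-maximal signal-loss concentration is at most twice their highest valid dose; inconclusive = flat curve with 30 to 70% signal loss, or poor fit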
AID977621: growth inhibition of wild-type GFP E. coli, dose response, H69 mutant RFP, cherry-pick. shares compounds with Ecoli rRNA inh. E. coli wild-type GFP strain growth, fluorescence, 24 h. activity change, negative = inhibition at 50 µM. 1,900 tested, under 10 active. AID 977621, 2014;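 active = Wild-type ribosome reporter drop at least double the humanized mutant ribosome reporter drop, growth loss under a set limit; inconclusive = no clear call, values can overlap the other calls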;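 also: wild-type GFP and H69 mutant RFP strains grown together 50/50 in each well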
AID977628: E. coli growth inhibition, wild-type GFP versus h24 humanized RFP strain, dose response, h24 mutant RFP vs wild-type GFP, cherry-pick; E. coli WT GFP strain growth, fluorescence, 24 h; 1,900 tested, under 10 active; activity change, negative = inhibition at 50 µM; shares compounds with Ecoli rRNA inh; AID 977628, 2014;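 active = compound lowering the normal-ribosome reporter at least twice as much as the humanized-ribosome reporter, growth loss under a set limit; inconclusive = no clear call, values can overlap the other calls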;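 also: wild-type GFP and h24 humanized RFP strains co-cultured 1 to 1 per well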
* marks the source's active call; other numbers are inactive results; ? = inconclusive; . = not tested or not shown; ! = not active in a repeat. A selection: hits, their analogues and other compounds. The true share with any hit is near 2.5%.

SMILES | RAD52 inh | Ecoli rRNA inh | Casp6 inh | MLL AF4-AF9 inh | NSD2 HMT inh | AID977621 | AID977628 | others
CCOC(=O)[C@]12CCC=C1N(Cc1ccccc1)C(=O)[C@H](CC(=O)NCCCCc1ccccc1)C2 | -28 | 0 | 1 | -2 | . | . | .
O=C(O)c1ccccc1-c1ccccc1C(=O)Nc1ccc2c(c1)CCC2 | 6 | -21* | 3 | 1 | -1 | -12 | .
O=C(N[C@@H]1C=C[C@@H](CC(=O)N2CCOCC2)O[C@@H]1CO)c1ccc2c(c1)OCO2 | -6 | 1 | 1 | 0 | . | . | .
CO[C@H]1CN(C)C(=O)c2cc(NS(C)(=O)=O)ccc2OC[C@@H](C)N(C(=O)C2CC2)C[C@@H]1C | 4 | 1 | 4 | -1 | . | . | .
O=C(c1ccncc1)N1CC2(C1)[C@H](c1ccccc1)[C@@H](CO)N2Cc1ccccn1 | -27 | 1 | 0 | 0 | . | . | .
CCCCNC(=O)CSc1nc2c(sc(=S)n2-c2cc(Cl)ccc2OC)c(=O)[nH]1 | -8 | -2 | 3 | -1 | -3 | . | .
CC(=O)Nc1nc(C)c(-c2csc(Nc3ccccn3)n2)s1 | 4 | -20*! | -5 | -15 | -1 | 0.27 | .
Cc1cc(NCc2ccccn2)n2nc(C)c(-c3ccccc3)c2n1 | -14 | -47* | -1 | . | -2 | -4.5 | ?
O=C1c2cccc(OCC(=O)N3CCCc4ccccc43)c2CCN1Cc1cccnc1 | -16 | -26* | 4 | -2 | -1 | -12 | .
O=C(O)Cc1cn(Cc2ccc(F)cc2)c2ccccc12 | 0 | -4 | 2 | -2 | 3 | . | .
O=C(C1CCCC1)N1CC(=O)N2[C@H](CO)[C@@H](c3ccc(C#Cc4cccc(F)c4)cc3)[C@H]2C1 | -51 | -44 | 0 | 1 | . | . | .
CCCc1nc2ccc(Br)cn2c1Cc1cccc(Cl)c1 | -26 | -22* | 1 | 4 | . | -3.2 | -3.3
Cc1[nH]c(=S)sc1Cc1ccc(Cl)c(Cl)c1 | 5 | -40* | 1 | 1 | 0 | . | . | HepG2 tox=10
C/C(=C\c1ccco1)C1C(C#N)=C(N)Oc2n[nH]c(-c3ccccc3)c21 (centres undefined) | . | . | . | . | 4 | . | .
COc1ccc2c3c(n(C)c2c1)[C@H](CO)N(C(C)=O)CC31CN(C(=O)NC(C)C)C1 | . | 0 | . | -16 | . | . | .
OCCN1CCN(CC(O)COC(c2ccc(F)cc2)c2ccc(F)cc2)CC1 (centres undefined) | 2 | -4 | -5 | 1 | -3 | . | .
O=C(C[C@@H]1C=C[C@@H](NC(=O)c2ccncc2)[C@@H](CO)O1)NCc1ccncn1 | 4 | . | 3 | -6 | . | . | .
O=C(Nc1ccc(Nc2ccccc2)cc1)c1ccc(F)cc1 | -11 | -21* | -1 | 3 | 1 | -3.5 | -13
CCOc1cc(/C=C(\CC(=O)O)c2nc3ccccc3s2)ccc1OC | -38 | -21* | 0 | -1 | -4 | -8 | -12
O=C(Nc1ccc2c(c1)CCC2)c1ccccc1 | 6 | . | -1 | -6 | -3 | . | .
CC(=O)Nc1c(S(=O)(=O)c2ccccc2)c2nc3ccccc3nc2n1Cc1ccccc1 | . | . | . | . | -2 | . | .
O=C(Nc1ccc(Cl)cc1)N[C@@H]1CC[C@@H](CCn2cc(-c3ccccc3F)nn2)O[C@H]1CO | 1 | -1 | -3 | -2 | . | . | .
Cc1nn(Cc2cccc(F)c2)c(C)c1NC(=O)c1c(Cl)cnn1C | -7 | -18* | -1 | -1 | -2 | -4.8 | -0.98
O=C1CCCc2c1nc(-c1ccc([N+](=O)[O-])cc1)n2O | -10 | -18* | 3 | -6 | -1 | ? | ?
COc1ccc(NC(=O)Nc2cccc3c2O[C@@H](CN(C)S(=O)(=O)c2ccc(Cl)cc2)[C@H](C)CN([C@@H](C)CO)C3=O)cc1 | 6 | -2 | 5 | 1 | . | -20 | .
SMILES | RAD52 inh | Ecoli rRNA inh | Casp6 inh | MLL AF4-AF9 inh | NSD2 HMT inh | AID977621 | AID977628 | others
CC(C)C#Cc1ccc2c(c1)O[C@H](CN(C)Cc1cccnc1)[C@@H](C)CN([C@@H](C)CO)S2(=O)=O | -3 | -42 | -1 | -6 | . | . | .
COc1ccccc1-c1noc2ncnc(Nc3ccccc3C)c12 | -18 | -27* | -1 | -2 | . | -6.9 | -17
C[C@H](CO)N1C[C@H](C)[C@@H](CN(C)Cc2ccncc2)OCc2ccccc2-c2c(n(C)c3ccccc23)C1=O | 11 | -22* | 1 | 2 | . | 3.5 | .
Cc1nn(-c2ccc(N3CCCCC3)nn2)c(C)c1CCC(=O)Nc1ccc(F)cc1 | -6 | -28* | 2 | -2 | 2 | -17 | ?
CS(=O)(=O)N(CC(=O)NCc1ccc2c(c1)OCO2)c1ccc(Cl)cc1 | . | . | . | . | 0 | . | .
Cc1noc(C)c1NC(=O)Nc1ccc2c(c1)C(=O)N([C@H](C)CO)C[C@@H](C)[C@@H](CN(C)C(=O)Nc1ccc3c(c1)OCO3)OCCCC[C@@H](C)O2 | 11 | -41* | 15 | 2 | . | . | ? | HepG2 tox=18
CC(C)[C@H]1C(=O)N[C@@H](c2ccccc2)CC=CC[C@H](C)Oc2ccccc2C(=O)N1C (mixture of isomers) | . | -9 | . | . | . | . | .
COc1ccccc1CNC(=O)c1cc2sccc2n1C | -8 | -20* | 1 | 5 | 3 | -5.2 | .
CC(=O)N(C)C[C@@H]1Oc2c(NC(=O)NC(C)C)cccc2C(=O)N(C)C[C@H]1C | . | 0 | . | . | . | . | .
C=CCN(CC(O)c1cccc([N+](=O)[O-])c1)C(C)CCc1ccccc1 (centres undefined) | -2 | -21* | 0 | -61 | 10 | ? | .
CN(C)c1ccc(-c2nnn(Cc3ccccc3Br)n2)cc1 | -12 | -19* | -1 | 3 | 2 | ? | .
CS(=O)(=O)NCCSc1cc(C(F)(F)F)nc2ccccc12 | -7 | -20* | 1 | -3 | -1 | . | ?
O=[N+]([O-])c1ccc(N2CCN(c3ccc(F)cc3)CC2)cc1 | -11 | 8 | -3 | -2 | -3 | . | .
COc1cc(CC(=O)Nc2nc(C)cs2)cc(OC)c1OC | 8 | -19* | -1 | 2 | -4 | 3 | -3.3
